Composite z-score and z-score data for 6 compounds are collected here from PubChem BioAssay.

Assay [1] in a line: compounds binding Alexa647 anti-His antibody – biochemical, small-molecule microarray, 635 nm fluorescence, artefact control for SMM control protein annotation, primary screen (AID 1128).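 Note: score merges feature fluorescence with signal-to-noise for each printed compound spot.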 Conditions: higher = more signal.
In assay [2] the test system is Human papillomavirus type 1a E7 protein (residues 1-88). As to the kind of experiment: HPV1a E7 small-molecule binders, primary screen, biochemical, small-molecule microarray, residues 1-88, 635 nm (AID 1129). The conditions noted are these: small-molecule microarray binding, fluorescence 635 nm; higher = more signal.
For assay [3], the target named is Focal adhesion kinase 1 (Homo sapiens) (UniProt Q05397). As to the kind of experiment: PTK2 protein binding on printed compound slides – biochemical, small-molecule microarray, 635/667 nm fluorescence, BSA, DTT, primary screen (AID 1130).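 Note: composite of spot emission at 667 nm and signal to noise over triplicate slides.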 The conditions noted are these: 635 nm fluorescence, higher = more signal.
Assay [4] concerns Fibrinogen (Alexa647-labelled). As to the kind of experiment: Alexa647-fibrinogen binding to printed small molecules – biochemical, small-molecule microarray, 635/667 nm fluorescence, artefact control for SMM control-protein annotation, profiling panel (AID 1131).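 Note: z-score merges 667 nm fluorescence with per-spot signal-to-noise over triplicate slides.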 Conditions: fibrinogen-A647 binding fluorescence, higher = more signal.
Assay [5] deals with Follistatin (Homo sapiens) (UniProt P19883). As to the kind of experiment: FST protein binding to printed compounds – biochemical, small-molecule microarray, 635/667 nm fluorescence, primary screen (AID 1132). Conditions: 635 nm fluorescence, higher = more signal.
Assay [6] addresses Fibroblast growth factor 2 (Homo sapiens) (UniProt P09038). Kind of assay: basic fibroblast growth factor binding to printed compounds – biochemical, small-molecule microarray, 635/667 nm fluorescence, primary screen (AID 1133). The conditions noted are these: FGF2, fluorescence 635/667, higher = more signal.
The nature of assay [7]: JC-1 mitochondrial potential readout, lung cancer cells – cell-based, A549, JC-1 fluorescence, basal, 24 h, 100 nL, profiling panel (AID 1138).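 Note: A549 lung adenocarcinoma cells under basal conditions with no added stimulus; test concentration not given here.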 The conditions noted are these: higher = more signal.
A further assay relates to Lefty1. As to the kind of experiment: Lefty1 protein binding to printed compounds – biochemical, small-molecule microarray, 635/667 nm fluorescence, primary screen (AID 1139). The conditions noted are these: fluorescence 635/667, higher = more signal.
For assay [8], the system named is wheat germ agglutinin (Triticum aestivum), Alexa647-labelled. Kind of assay: Alexa647-WGA lectin binding to printed small molecules – biochemical, small-molecule microarray, 635/667 nm fluorescence, artefact control for SMM control-protein annotation, profiling panel (AID 1140).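 Note: score merges 667 nm feature emission with signal to noise over triplicate slides.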 The conditions noted are these: WGA-A647 binding, 635 nm fluorescence, higher = more signal.

For assay [9], the target named is Luciferin 4-monooxygenase (Photinus pyralis) (UniProt P08659). As to the kind of experiment: inhibition of purified Photinus pyralis luciferase – biochemical, luminescence, purified enzyme, 2006 set, primary screen (AID 1141).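 Note: cell-free assay with purified firefly luciferase at 100 ng per well in PBS; test concentration not given here.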 Conditions: purified firefly luciferase, SteadyGlo luminescence, 30 min; higher = more signal, called active from +8 up or from −8 down.
In assay [10] the test system is Wnt5a (protein binding on small-molecule microarray). Kind of assay: small molecules binding Wnt5a protein – biophysical, small-molecule microarray, 635/667 nm fluorescence, primary screen (AID 1142).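 Note: fluorescence read at 667 nm with signal to noise per printed feature.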 Conditions: 635 nm fluorescence, higher = more signal.
A short description of assay [11]: ATP-based viability of Huh7 replicon cells – cell-based, CellTiter-Glo luminescence, basal, 48 h, cytotoxicity control for HCV replication inhibitor project, primary screen (AID 1143).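 Note: Huh7 hepatoma cells carrying a hepatitis C replication reporter with no stimulus; test concentration not given here.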 The conditions noted are these: higher = more signal, called active from +8 up or from −8 down.
Assay [12] can be described thus: Pseudomonas biofilm growth suppression – PAO1 strain, BacTiter-Glo luminescence, LB-PBS, primary screen (AID 1144). Conditions: P. aeruginosa PAO1 biofilm, 12 h, higher = more signal.
Assay [13] can be described thus: basal CRE-LacZ reporter activity in PC12 – cell-based, unstimulated, primary screen (AID 1145). The conditions noted are these: no forskolin, luminescence, 4.5 h, higher = more signal, called active from +8 up or from −8 down.
Assay [14] can be described thus: forskolin-driven CRE-LacZ activity in PC12 – cell-based, CRE-LacZ reporter, forskolin-stimulated, primary screen (AID 1146).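 Note: PC12 cells with 6xCRE LacZ reporter stimulated by forskolin 10 µM; beta-galactosidase reporter signal reflecting CREB driven transcription.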 Conditions: luminescence, 4.5 h, higher = more signal, called active from +8 up or from −8 down.
Assay [15] deals with Streptavidin (Streptomyces avidinii) (UniProt P22629). Kind of assay: compounds binding control protein streptavidin – biophysical, small-molecule microarray, 635/667 nm fluorescence, artefact control for SMM compound annotation, primary screen (AID 1147).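 Note: signal reflects streptavidin binding to arrayed compounds as a control protein.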 Conditions: higher = more signal.
The nature of assay [16]: probe aInhba binding on compound microarray – biochemical, small-molecule microarray, 635/667 nm fluorescence, primary screen (AID 1148).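 Note: score merges 667nm spot fluorescence with signal-to-noise for antibody binding to printed compounds.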 Conditions: higher = more signal.
In assay [17] the target is Torsin-1A (Homo sapiens) (UniProt O14656). Kind of assay: TOR1A wild-type binding on microarray – cell lysate, small-molecule microarray, lysate, 635/667 nm, primary screen (AID 1149). The conditions noted are these: COS7 hTOR1A-WT lysate, 635 nm fluorescence, higher = more signal.
The target is the same in assay [18]. Kind of assay: torsin A mutant lysate binding on microarrays – cell lysate, small-molecule microarray, COS7 lysate, 635/667 nm fluorescence, primary screen (AID 1150).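 Note: score pools 667 nm emission and signal to noise measuring lysate protein binding.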 Conditions: COS7 hTOR1A mutant lysate, 635 nm fluorescence, higher = more signal.
Assay [19] relates to Sonic hedgehog protein (Shh). Kind of assay: Sonic hedgehog microarray binding compounds – biochemical, small-molecule microarray, 635/667 nm fluorescence, primary screen (AID 1151).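 Note: Shh protein binding to compounds spotted on small-molecule microarray slides; score combines spot fluorescence intensity with signal-to-noise across triplicate slides.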 The conditions noted are these: 635 nm fluorescence, higher = more signal.

Molecules are shown by their SMILES. Activity calls are given as the source filed them. Unless noted, the rule behind the calls is not given here.

Chain of Fibroblast growth factor 2 (Homo sapiens) (P09038 whole entry, looked up): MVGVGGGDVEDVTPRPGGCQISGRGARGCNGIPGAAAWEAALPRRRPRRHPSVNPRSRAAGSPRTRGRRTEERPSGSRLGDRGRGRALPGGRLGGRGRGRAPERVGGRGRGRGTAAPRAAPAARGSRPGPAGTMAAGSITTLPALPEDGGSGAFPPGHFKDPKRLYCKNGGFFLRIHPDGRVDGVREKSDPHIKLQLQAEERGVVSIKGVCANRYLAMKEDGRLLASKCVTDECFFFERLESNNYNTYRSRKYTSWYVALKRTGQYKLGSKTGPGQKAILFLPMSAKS
Chain of Torsin-1A (Homo sapiens) (O14656 whole entry, looked up): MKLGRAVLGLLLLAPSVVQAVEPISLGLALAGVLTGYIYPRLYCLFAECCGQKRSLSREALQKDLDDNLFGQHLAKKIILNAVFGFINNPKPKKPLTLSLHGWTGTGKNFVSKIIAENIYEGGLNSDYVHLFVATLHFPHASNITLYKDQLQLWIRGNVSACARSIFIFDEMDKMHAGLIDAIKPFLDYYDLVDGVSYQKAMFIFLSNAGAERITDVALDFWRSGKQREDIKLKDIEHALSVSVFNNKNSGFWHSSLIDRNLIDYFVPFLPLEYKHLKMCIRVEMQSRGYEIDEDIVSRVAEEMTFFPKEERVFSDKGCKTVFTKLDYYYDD
Chain of Luciferin 4-monooxygenase (Photinus pyralis) (P08659 whole entry, looked up): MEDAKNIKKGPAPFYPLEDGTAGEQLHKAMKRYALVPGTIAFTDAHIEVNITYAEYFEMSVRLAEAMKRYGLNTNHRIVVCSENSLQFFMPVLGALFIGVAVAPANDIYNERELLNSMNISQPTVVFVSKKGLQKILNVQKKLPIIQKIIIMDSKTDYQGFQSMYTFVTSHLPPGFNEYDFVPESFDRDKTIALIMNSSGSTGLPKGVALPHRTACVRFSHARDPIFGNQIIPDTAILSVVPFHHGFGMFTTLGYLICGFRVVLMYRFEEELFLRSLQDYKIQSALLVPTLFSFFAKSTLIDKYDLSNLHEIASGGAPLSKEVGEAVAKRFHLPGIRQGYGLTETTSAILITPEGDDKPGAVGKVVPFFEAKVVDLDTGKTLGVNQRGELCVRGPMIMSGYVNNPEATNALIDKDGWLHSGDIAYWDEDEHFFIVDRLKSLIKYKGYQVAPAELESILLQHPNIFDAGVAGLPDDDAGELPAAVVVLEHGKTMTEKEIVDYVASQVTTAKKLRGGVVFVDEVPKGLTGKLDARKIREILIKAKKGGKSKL
Chain of Follistatin (Homo sapiens) (P19883 whole entry, looked up): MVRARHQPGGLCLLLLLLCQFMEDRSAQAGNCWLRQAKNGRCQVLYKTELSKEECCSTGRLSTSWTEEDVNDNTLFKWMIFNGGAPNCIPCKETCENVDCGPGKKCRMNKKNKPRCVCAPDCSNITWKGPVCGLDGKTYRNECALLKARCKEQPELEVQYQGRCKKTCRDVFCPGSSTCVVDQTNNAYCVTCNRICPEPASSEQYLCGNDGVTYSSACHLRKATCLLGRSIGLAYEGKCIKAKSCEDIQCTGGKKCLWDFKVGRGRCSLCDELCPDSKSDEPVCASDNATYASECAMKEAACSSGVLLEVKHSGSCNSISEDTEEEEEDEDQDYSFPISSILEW
Chain of Streptavidin (Streptomyces avidinii) (P22629 whole entry, looked up): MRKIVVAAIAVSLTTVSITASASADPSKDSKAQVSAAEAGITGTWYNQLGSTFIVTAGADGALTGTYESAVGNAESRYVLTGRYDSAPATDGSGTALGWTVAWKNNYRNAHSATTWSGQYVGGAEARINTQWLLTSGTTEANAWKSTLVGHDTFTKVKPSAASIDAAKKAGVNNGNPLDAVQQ
Chain of Focal adhesion kinase 1 (Homo sapiens) (Q05397 whole entry, looked up): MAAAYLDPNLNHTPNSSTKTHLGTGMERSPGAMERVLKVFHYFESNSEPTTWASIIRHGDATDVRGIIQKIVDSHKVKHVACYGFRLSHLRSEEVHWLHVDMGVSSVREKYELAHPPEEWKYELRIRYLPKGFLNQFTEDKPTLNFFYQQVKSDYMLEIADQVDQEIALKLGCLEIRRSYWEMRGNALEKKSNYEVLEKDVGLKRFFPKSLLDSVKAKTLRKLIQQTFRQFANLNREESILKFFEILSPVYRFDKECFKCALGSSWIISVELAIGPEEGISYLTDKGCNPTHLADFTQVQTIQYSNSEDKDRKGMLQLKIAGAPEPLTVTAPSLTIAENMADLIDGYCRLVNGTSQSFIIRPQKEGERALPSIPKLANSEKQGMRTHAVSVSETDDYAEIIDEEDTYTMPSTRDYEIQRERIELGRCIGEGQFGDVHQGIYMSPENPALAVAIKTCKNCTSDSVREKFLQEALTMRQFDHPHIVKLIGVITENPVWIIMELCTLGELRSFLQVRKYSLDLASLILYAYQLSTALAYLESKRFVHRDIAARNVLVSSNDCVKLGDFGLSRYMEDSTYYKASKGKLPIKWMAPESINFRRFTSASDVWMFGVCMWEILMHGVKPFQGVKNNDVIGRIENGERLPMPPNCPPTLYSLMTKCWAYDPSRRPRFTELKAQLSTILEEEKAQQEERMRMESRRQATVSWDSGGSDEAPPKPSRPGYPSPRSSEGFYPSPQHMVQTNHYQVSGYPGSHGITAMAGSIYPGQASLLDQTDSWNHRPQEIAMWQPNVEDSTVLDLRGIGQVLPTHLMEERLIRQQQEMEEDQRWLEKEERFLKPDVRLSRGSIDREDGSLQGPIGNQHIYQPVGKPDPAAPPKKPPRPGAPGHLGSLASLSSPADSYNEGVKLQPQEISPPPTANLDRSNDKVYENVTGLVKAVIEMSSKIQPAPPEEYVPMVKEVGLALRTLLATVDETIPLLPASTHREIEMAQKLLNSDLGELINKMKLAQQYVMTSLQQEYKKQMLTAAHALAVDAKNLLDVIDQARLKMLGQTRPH

With `CO[C@H]1O[C@H](CO)[C@@H](OC(=O)Nc2ccccc2)[C@H](OC(=O)Nc2ccccc2)[C@@H]1OC(=O)Nc1ccccc1`, the composite z-score in [1] turned out to be 0.865; in assay [2], 1.25; in assay [3], 0.806; in assay [4], 1.01; in [5], 1.3; in [6] it was 0.412. Besides, the composite z-score in the assay with Lefty1 stood at 0.464; in assay [8], 0.833; in assay [10] it was 1.13; in assay [15], 0.467; in [16], 0.347; in the assay with Torsin-1A (Homo sapiens) [17], 0.451. Besides, the composite z-score was 0.872 with Torsin-1A (Homo sapiens) [18] and 1.48 in assay [19]. In addition, the z-score in assay [7] is -0.115; in [9] it was 0.713 (inactive); in assay [11], -4.73 (inactive); in assay [12], -0.309 (inactive); in assay [13], 0.101 (inactive); in assay [14] it was -0.825 (inactive).
Consider `CN1C(=O)C2C=CC(C(O)C#Cc3ccccc3)N(N3CCCCC3)C2C1=O` (stereo not given), for which the composite z-score in assay [1] is 2.14; in assay [2] it was 0.392; in assay [3], -0.381; in assay [4], 0.933; in assay [5], 0.718; in [6], 0.756. Further, the composite z-score was -0.418 in the assay on Lefty1; 1.3 in [8]; 1.11 in assay [10]; 0.762 in [15]; 1.1 in [16]; 1.27 in the assay with Torsin-1A (Homo sapiens) [17]. For the same compound, the composite z-score with Torsin-1A (Homo sapiens) [18] came out at 1.79; in [19] it was 0.841. For the same compound, the z-score is 0.534 in assay [7]; -1.69 (inactive) in [9]; 0.913 (inactive) in assay [11]; -0.686 (inactive) in assay [12]; 0.236 (inactive) in [13]; -0.516 (inactive) in assay [14].
`COC(=O)[C@@]1(Cc2ccccc2)[C@H]2c3cc(C(=O)N(C)C)n(Cc4ccsc4Br)c3C[C@H]2CN1C(=O)c1ccccc1`: the composite z-score is 1.18 in assay [1]; 1.24 in assay [2]; 0.483 in assay [3]; 0.834 in assay [4]; 0.797 in [5]; -0.535 in assay [6]. Moreover, the composite z-score in the assay with Lefty1 is -0.143; in assay [8], 0.948; in assay [10], 0.211; in [15] it was 1.09; in assay [16] it was 0.0737; with Torsin-1A (Homo sapiens) [17] it was 0.856. Further, the composite z-score with Torsin-1A (Homo sapiens) [18] was 0.508; in assay [19] it was -1.21. For the same compound, the z-score in [7] was 1.04; in assay [9], 0.78 (inactive); in assay [11], -3.35 (inactive); in [12] it was -0.166 (inactive); in assay [13] it was 0.58 (inactive); in [14] it was 0.751 (inactive).
Consider `CN(C)C(=O)[C@]1(Cc2ccccc2N=[N+]=[N-])N=C(c2ccc(OCCCO)cc2)O[C@@H]1c1ccccc1N=[N+]=[N-]`, for which the composite z-score was 2.42 in assay [1]; 1.18 in assay [2]; 0.646 in assay [3]; 1.01 in assay [4]; 1.27 in assay [5]; 1.26 in [6]. In addition, the composite z-score with Lefty1 was 0.513; in [8], 1.21; in assay [10], 0.46; in assay [15], 1.41; in assay [16] it was -0.0162; in the assay with Torsin-1A (Homo sapiens) [17], 1.49. Besides, the composite z-score is 0.799 with Torsin-1A (Homo sapiens) [18] and 0.428 in assay [19]. Besides, the z-score was 1.1 in assay [7]; -3.94 (inactive) in assay [9]; -4.48 (inactive) in assay [11]; -0.938 (inactive) in assay [12]; 0.0686 (inactive) in [13]; -1 (inactive) in [14].
Consider `O=C1c2ccccc2[C@](Cc2ccccc2I)(C(=O)NCCN2CCOCC2)[C@H](c2ccc(CO)cc2)N1Cc1ccccc1Cl`, for which the composite z-score in [1] turned out to be 2.09; in assay [2], 1.16; in assay [3], 0.0936; in [4] it was 0.929; in [5], 1; in assay [6], 1.23. In addition, the composite z-score is 0.526 in the assay on Lefty1; 1.08 in assay [8]; 0.66 in assay [10]; 0.851 in assay [15]; 0.62 in assay [16]; 0.442 with Torsin-1A (Homo sapiens) [17]. Also, the composite z-score is 0.244 with Torsin-1A (Homo sapiens) [18] and 1.43 in assay [19]. Moreover, the z-score in assay [7] is 1.87; in [9], -0.593 (inactive); in assay [11], -2.57 (inactive); in assay [12] it was 0.825 (inactive); in assay [13], -0.0512 (inactive); in assay [14], -1.01 (inactive).
Consider `NC(=O)NCC#Cc1ccc2c(c1)[C@]1(C(=O)N2)[C@H](c2ccc(O)cc2)N2[C@H](c3ccccc3)[C@H](c3ccccc3)OC(=O)[C@H]2[C@@H]1C(=O)O`, for which the composite z-score in assay [1] is 0.948; in assay [2], -0.404; in assay [3], -0.415; in assay [4], -0.159; in assay [5], -0.386; in assay [6], -0.912. Moreover, the composite z-score in the assay with Lefty1 is -0.283; in assay [8], -0.142; in [10] it was -0.763; in assay [15], -0.256; in assay [16], -0.299; with Torsin-1A (Homo sapiens) [17], -1.13. Also, the composite z-score with Torsin-1A (Homo sapiens) [18] is -0.914; in assay [19], -0.453. The z-score in [7] was -0.61; in [9], 0.323 (inactive); in assay [11] it was 0.0192 (inactive); in assay [12], -0.248 (inactive); in assay [13] it was 0.895 (inactive); in [14] it was -0.226 (inactive).
